Bioassay records from PubChem.
Shown are actives, neighbours in structure and some others; about 13% of the full set was active somewhere.
USP28 block: inhibitors of human USP28 deubiquitinase; Ubiquitin carboxyl-terminal hydrolase 28 (Homo sapiens), Q96RU2; purified USP28, Ub-rhodamine cleavage fluorescence, 30 min; inhibition, % at 25 µM; actives 3% (n = 47,000)
USP17 inh: inhibitors of human USP17 deubiquitinase; Ubiquitin carboxyl-terminal hydrolase 17-like protein 5 (Homo sapiens), A8MUK1; purified USP17, Ub-rhodamine cleavage fluorescence, 3 h; inhibition, % at 50 µM; actives 6.5% (n = 47,000); AID 1645855, 2021
USP8 block: inhibitors of human USP8 deubiquitinase | AID 1645853, 2021 | purified USP8, Ub-rhodamine cleavage fluorescence, 30 min | actives 4.2% (n = 47,000) | Ubiquitin carboxyl-terminal hydrolase 8 (Homo sapiens), P40818 | inhibition, % at 20 µM
Target sequence (P40818 whole entry, looked up): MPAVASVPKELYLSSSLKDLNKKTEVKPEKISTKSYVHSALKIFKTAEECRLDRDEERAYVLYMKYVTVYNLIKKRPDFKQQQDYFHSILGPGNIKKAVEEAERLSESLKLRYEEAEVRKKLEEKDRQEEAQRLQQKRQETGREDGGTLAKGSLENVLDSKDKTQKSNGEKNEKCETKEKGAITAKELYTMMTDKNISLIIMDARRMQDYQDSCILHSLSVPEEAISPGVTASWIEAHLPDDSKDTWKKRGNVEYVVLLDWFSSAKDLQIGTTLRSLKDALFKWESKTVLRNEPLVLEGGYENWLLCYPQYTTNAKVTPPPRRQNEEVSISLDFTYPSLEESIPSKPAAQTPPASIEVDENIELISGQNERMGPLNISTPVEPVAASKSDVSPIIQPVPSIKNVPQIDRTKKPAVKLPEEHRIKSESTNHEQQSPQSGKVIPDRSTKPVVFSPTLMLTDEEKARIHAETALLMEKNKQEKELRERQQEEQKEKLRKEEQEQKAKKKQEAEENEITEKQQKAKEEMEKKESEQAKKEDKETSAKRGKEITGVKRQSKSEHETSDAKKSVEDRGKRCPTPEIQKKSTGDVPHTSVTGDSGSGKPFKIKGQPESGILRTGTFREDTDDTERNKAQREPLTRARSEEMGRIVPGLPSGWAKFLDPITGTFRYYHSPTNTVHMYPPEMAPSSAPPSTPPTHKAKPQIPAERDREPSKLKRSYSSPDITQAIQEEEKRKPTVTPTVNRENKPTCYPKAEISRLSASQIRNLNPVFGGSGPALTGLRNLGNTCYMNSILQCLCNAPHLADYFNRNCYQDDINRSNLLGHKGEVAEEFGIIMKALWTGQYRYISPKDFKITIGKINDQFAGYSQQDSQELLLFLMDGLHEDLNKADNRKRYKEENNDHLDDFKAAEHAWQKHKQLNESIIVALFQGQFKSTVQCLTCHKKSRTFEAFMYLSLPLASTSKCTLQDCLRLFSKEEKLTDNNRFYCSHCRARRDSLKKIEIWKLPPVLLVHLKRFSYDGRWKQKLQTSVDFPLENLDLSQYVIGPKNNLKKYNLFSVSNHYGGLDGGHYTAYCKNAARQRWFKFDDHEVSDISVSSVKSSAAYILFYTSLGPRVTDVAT
USP10 inh: inhibitors of human USP10 deubiquitinase | actives 1.1% (n = 47,000) | purified USP10, Ub-rhodamine fluorescence, 60 min | Ubiquitin carboxyl-terminal hydrolase 10 (Homo sapiens), Q14694 | inhibition, % at 20 µM
USP30 inh: inhibitors of human USP30 deubiquitinase; Ubiquitin carboxyl-terminal hydrolase 30 (Homo sapiens), Q70CQ3; AID 1645860, 2021; purified USP30, Ub-rhodamine cleavage fluorescence; actives 5.3% (n = 47,000); inhibition, % at 25 µM
OTUD3 inh: inhibitors of human OTUD3 deubiquitinase | inhibition, % at 25 µM | purified OTUD3, Ub-rhodamine fluorescence, 2 h | actives 0.7% (n = 47,000) | AID 1645858, 2021 | OTU domain-containing protein 3 (Homo sapiens), Q5T2D3
Large screens that a line does not name were inactive. Cut-off read from the data, not from the text of the source: active = inhibition above about 30%; inactive = the rest.

OCCn1c(-c2ccccc2)cn2c(-c3ccccc3)c(-c3ccccc3)nc12	USP8 block 58.4
COc1ccc2c(c1)CCc1c-2n[nH]c1C(=O)Nc1ccccc1OC	USP17 inh 49.7
CN(C)S(=O)(=O)c1ccc(-c2nn(-c3ccccc3)cc2/C=C(\C#N)c2nc3ccccc3s2)cc1	none
Cc1cc(N2CCN(c3ncccn3)CC2)nc2ccc(NC(=O)c3cccnc3)cc12	USP17 inh 35
Cc1c(C)n(-c2ccccn2)c2ncnc(NCCCO)c12	none
CCN(Cc1ccccc1)S(=O)(=O)c1ccc(C(=O)Nc2ccc3c(c2)OCCO3)cc1	USP28 block 60, USP30 inh 40
Cc1ccc(-c2onc(C)c2C)cc1S(=O)(=O)NCc1ccccc1	USP30 inh 34.8
Cc1c(C(=O)Nc2ccccc2F)nnn1-c1cccc(F)c1	none
Cc1ccc(N2C(=O)N(Cc3ccccc3F)S(=O)(=O)c3cccnc32)cc1	none
O=c1oc2ccccc2c2nn(-c3ccccn3)cc12	USP17 inh 50.8
Cc1ccc(Cn2c(=O)c3ccccc3n3c(CCC(=O)N4CCN(C(=O)c5ccco5)CC4)nnc23)cc1	USP17 inh 42
Cc1ccc2[nH]c(=O)c(CCC(=O)N3CCCC3)cc2c1	none
Cc1ccc2nc(CCC(=O)NCc3ccccc3F)n(C)c(=O)c2c1	none
CC(NC(=O)c1ccccc1)c1nc2ccccc2n1CC(=O)Nc1ccc(F)cc1 (centres undefined)	USP17 inh 39, USP8 block 66
COc1ccc(-c2cn3c(-c4ccccc4)c(-c4ccccc4)nc3n2CCc2ccccc2)cc1	USP8 block 72.8
COc1ccc(Cn2ccc3nc(N4CCCCC4)ncc3c2=O)cc1	USP17 inh 71
Cc1cccc(NC(=O)c2cn(CC(=O)NC3CCCC3)c3nc(C)ccc3c2=O)c1	USP17 inh 48
Cn1nc(C(=O)N2CCN(c3ccccn3)CC2)c2c1-c1ccccc1SC2	none
c1nc(Nc2ccc3c(c2)CCC3)c2c3c(sc2n1)CCC3	none
CC(C)Cc1cc(-c2nnc3sc(-c4ccco4)nn23)n[nH]1	USP28 block 39, USP17 inh 73, USP8 block 35, OTUD3 inh 41
CC1CCCN(C(=O)c2cn(-c3cc(N4CCCCC4)ncn3)cn2)C1 (centres undefined)	none
Cn1cc(CN[C@H]2[C@H](O)[C@H](O)C[C@@H]2c2ccccc2)cn1	none
CCCCn1c(=O)[nH]c2c(C(=O)N3CCN(C(C)C)CC3)snc2c1=O	none
c1cc(N2C[C@H](OCC3CCOCC3)[C@H]3OCCC[C@H]32)ncn1	none
CC(C)n1ncc2c(C(=O)NCCc3ccc(F)cc3)cc(C3CC3)nc21	USP28 block 42
CCOc1ccc(NS(=O)(=O)c2ccc(NC(=O)Nc3ccccc3)cc2)cc1	USP28 block 48.7, USP8 block 44.7, USP10 inh 33.9, USP30 inh 82.9
Cn1cc(N2CCC3(CCN(Cc4ccccn4)CC3)C2=O)cn1	none
O=C(O)c1c(Oc2ccc(Cl)cc2)c(-c2ccccc2)nc2ccccc12	none
Cc1nc2ccccc2n1CC(O)Cn1c2ccccc2c2ccccc21 (centres undefined)	none
O=c1[nH]c2ccccc2cc1CN(Cc1ccco1)S(=O)(=O)c1ccc(F)cc1	USP28 block 34, USP17 inh 36, USP30 inh 51
Cc1ccc(NC2=NC(c3ccccc3)(C(F)(F)F)C(C#N)=C3C=CC=CN23)cc1 (centres undefined)	USP8 block 63
CN(C)C(=O)CSc1nnc(-c2cccc(Cl)c2)n1-c1ccc(Cl)c(C(F)(F)F)c1	USP17 inh 68, USP30 inh 47
CCOc1ccccc1NC(=O)NC1Cc2ccccc2C1	none
CC1=C(C#N)C(C(F)(F)F)(C(F)(F)F)N=C(Cc2ccccc2)N1	none
O=C1c2ccccc2C2c3[nH]c4ccccc4c3C(c3ccc4c(c3)OCO4)CN12 (centres undefined)	USP17 inh 33
Cn1c(CCN2CCN(c3ccccn3)CC2)nc2cc(NC(=O)c3ccco3)ccc21	none
N#Cc1ccccc1OCC(=O)N1CCC(c2nc3ccccc3o2)CC1	USP17 inh 32
COc1ccccc1-n1nnc(C(=O)Nc2ccc(Oc3ccccc3)cc2)c1C	USP28 block 52
O=C(Cc1nnc(NC(=O)Nc2cc(F)ccc2F)s1)NCc1ccccc1	none
COc1ccccc1Nc1ncc(C(=O)N(C)Cc2ccccc2)c2ccccc12	USP8 block 68.8
O=C(N[C@H]1[C@H](O)[C@H](O)C[C@@H]1c1cncnc1)c1ccc(OC(F)(F)F)cc1	none
Cc1cc(Nc2ccccn2)cc(C2CN(Cc3c(C)nn(C(C)C)c3C)CCO2)n1 (centres undefined)	none
CCc1cccc(CC)c1NC(=O)COC(=O)c1cc2cccc(OC)c2oc1=O	USP17 inh 90, USP8 block 62, USP10 inh 33, USP30 inh 39
COc1cn(-c2ccc(F)cc2)nc1C(=O)Nc1ccc(F)c(F)c1	USP17 inh 35, USP30 inh 32
CC(NCCc1ccc(Cl)cc1)c1nc2scc(-c3ccccc3)c2c(=O)[nH]1 (centres undefined)	USP17 inh 35
O=C(Nc1cccn2nc(C3CCC3)nc12)C1CCCO1 (centres undefined)	none
CC(=O)Nc1cccc(NC(=O)COc2cccc3ccc(N4CCCC4)nc23)c1	USP17 inh 53.4
CC1=C2[C@H]3OC(=O)[C@@H](C)[C@@H]3CC[C@@]2(C)C(=O)CC1	none
CCc1cc2c(NCc3cccnc3)nc(C)nc2s1	none
O=C(NCc1ccc(F)cc1)C1Cc2c(ccc3ccccc23)O1 (centres undefined)	none
Cc1nn2c(S(=O)(=O)NCc3cc(F)cc(F)c3)c(C)nc2s1	none
Cc1ccc(NC(=O)c2nnn(-c3ccc(C)c(C)c3)c2C)cc1C	none
COc1cccc(/C=C/c2nc(C#N)c(N3CCN(C(=O)c4cccs4)CC3)o2)c1	USP30 inh 52
O=C(OCc1csc(-c2ccc(F)cc2)n1)c1ccc2c(c1)OCCO2	none
CCC(C(=O)Nc1ccc(-c2nc3cccnc3s2)cc1)c1ccccc1 (centres undefined)	USP8 block 36
CCCCCCNc1ncnc2c1sc1nc(-c3ccccc3)c3c(c12)CC(C)(C)OC3	USP30 inh 31
Cc1[nH]c2ccccc2c1C(=O)C(C)Oc1ccccc1C#N (centres undefined)	none
O=C(Nc1ccccc1Cc1ccccc1)c1nc2n(n1)-c1ccccc1S(=O)(=O)N2	USP8 block 59, USP10 inh 46
Cc1ccc(CN2CC[C@@H]3[C@H](CC2)N(S(C)(=O)=O)CCS3(=O)=O)cc1	none
O=c1c2nnn(Cc3ccccc3)c2ncn1Cc1nc(-c2cccc(Cl)c2)no1	USP30 inh 36
O=c1[nH]c2nccnc2c(=O)n1Cc1ccc(F)cc1	none
Cc1nc2c3ccccc3nc(NCc3ccc4c(c3)OCO4)n2n1	USP17 inh 53.7
